Results: PubChem BioAssay (NCATS)
Inconclusive results are not listed. The source made the active and inactive calls. The call rests on the fitted dose curve; in most records, active means well fitted curve in the direction sought with a large enough effect; inconclusive means small, poorly fitted or top-dose-only effect, or another doubt; inactive means no such curve, though single readings can be large; an effect the other way counts as inactive or inconclusive.

Key:
[1] = test system: HACAT; assay: qHTS assay to identify novel small-molecules to repurpose for Merkel cell carcinoma treatment (AID 1296009); details: MCC and control cell lines, CellTiter-Glo viability, 72 h; at 44.8 µM (top of the series) unless noted; further: nearly all actives have a fitted effect of over 60% in size
How it was run: (§1)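 Cell viability measured by CellTiter-Glo following 72 hr compound treatment at 37 degree celsius, with NPC and MIPE libraries tested in 8- and 11-point concentration series.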

[2] = test system: NIH3T3; assay: as above; details: MCC and control cell lines, CellTiter-Glo viability, 72 h; at 44.8 µM (top of the series) unless noted
How it was run: as §1

[3] = test system: C33A; assay: Primary qHTS to identify gynecologic anti-cancer compounds using libraries of approved drugs and bioactive compounds (AID 1345084); details: Gynecologic cancer cell panel viability, ATPlite luminescence, 48 h; series mostly up to 57.5 µM; further: on the % scale 0 is the no-effect control and ±100 the full control effect; nearly all actives have a fitted effect of over 55% in size
How it was run: (§2)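 Cells, 1,000 per well, were allowed to settle for 16 h at 37 C before compound addition. Five concentrations were tested for 48 h, and viability was read by ATPlite luminescence after 15 min at room temperature.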

[4] = test system: CASKI; assay: as above; details: Gynecologic cancer cell panel viability, ATPlite luminescence, 48 h; series mostly up to 57.5 µM
How it was run: as §2

[5] = test system: Es-2; assay: as above; details: Gynecologic cancer cell panel viability, ATPlite luminescence, 48 h; series mostly up to 57.5 µM
How it was run: as §2

[6] = test system: HeLa; assay: as above; details: Gynecologic cancer cell panel viability, ATPlite luminescence, 48 h; series mostly up to 57.5 µM
How it was run: as §2

[7] = test system: Hek293T; assay: as above; details: Gynecologic cancer cell panel viability, ATPlite luminescence, 48 h, control line for the selectivity index; series mostly up to 57.5 µM
How it was run: as §2

[8] = test system: JEG-3; assay: as above; details: Gynecologic cancer cell panel viability, ATPlite luminescence, 48 h; series mostly up to 57.5 µM
How it was run: as §2

[9] = test system: OV90; assay: as above; details: Gynecologic cancer cell panel viability, ATPlite luminescence, 48 h; series mostly up to 57.5 µM
How it was run: as §2

[10] = test system: PA-1; assay: as above; details: Gynecologic cancer cell panel viability, ATPlite luminescence, 48 h; series mostly up to 57.5 µM
How it was run: as §2

[11] = test system: SKOV3; assay: as above; details: Gynecologic cancer cell panel viability, ATPlite luminescence, 48 h; series mostly up to 57.5 µM
How it was run: as §2

[12] = test system: Tov-21-G; assay: as above; details: Gynecologic cancer cell panel viability, ATPlite luminescence, 48 h; series mostly up to 57.5 µM
How it was run: as §2

[13] = test system: Tov112D; assay: as above; details: Gynecologic cancer cell panel viability, ATPlite luminescence, 48 h; series mostly up to 57.5 µM
How it was run: as §2

[14] = test system: CAOV3; assay: as above; details: Gynecologic cancer cell panel viability, ATPlite luminescence, 48 h; series mostly up to 57.5 µM
How it was run: as §2

CCNC(=O)C1CC(F)(c2ccc(CN3CCCC3)c(F)c2)C1 (stereo not given)
inactive: outcome [1] | outcome [2] | Potency [3] | outcome [4] | Potency [5] | Potency [6] | Potency [7] | Potency [8] | Potency [9] | Potency [10] | Potency [11] | Potency [12] | Potency [13]

Cc1c(-c2ccc3c(c2)OCO3)oc2ccc(C(O)C(C)O)cc12 (stereo not given)
inactive: outcome [1] | outcome [2] | Potency [3] | Potency [14] | outcome [4] | Potency [5] | Potency [6] | Potency [7] | Potency [8] | Potency [10] | Potency [13]

COc1cc(C2OCC3(O)C(c4ccc(O[C@@H]5O[C@H](CO)[C@@H](O)[C@H](O)[C@H]5O)c(OC)c4)OCC23O)ccc1O (stereo not given in full)
inactive: outcome [1] inactive [at 17.4 µM] | outcome [2] inactive [at 17.4 µM] | Potency [3] | Potency [14] | outcome [4] | Potency [5] | Potency [6] | Potency [8] | Potency [9] | Potency [10] | Potency [11] | Potency [12] | Potency [13]

CC1(CO)CC(O)C2(C)CCC3(C)C(=CCC4C5(C=O)CCC(OC6OC(C(=O)O)C(O)C(O)C6OC6OC(C(=O)O)C(O)C(O)C6O)C(C)(C)C5CCC43C)C2C1 (stereo not given)
inactive: outcome [1] inactive [at 9.27 µM] | outcome [2] inactive [at 9.27 µM] | activity change, negative = cytotoxicity [3] 4.08% [at 11.6 µM] | activity change, negative = cytotoxicity [14] 8.53% [at 11.6 µM] | activity change, negative = cytotoxicity [4] 5.93% [at 11.6 µM] | activity change, negative = cytotoxicity [5] 3.36% [at 11.6 µM] | activity change, negative = cytotoxicity [6] 7.21% [at 11.6 µM] | activity change, negative = cytotoxicity [7] -0.0914% [at 11.6 µM] | activity change, negative = cytotoxicity [8] 2.3% [at 11.6 µM] | activity change, negative = cytotoxicity [9] 0.842% [at 11.6 µM] | activity change, negative = cytotoxicity [12] 10.3% [at 11.6 µM] | activity change, negative = cytotoxicity [13] 20.1% [at 11.6 µM]

C=C(C(=O)O)C1CC(OC(=O)CC(C)CC)C2(C)CCCC(=C)C2C1 (stereo not given)
inactive: outcome [1] | outcome [2] | Potency [3] | outcome [4] | Potency [5] | Potency [6] | Potency [7] | Potency [8] | Potency [9] | Potency [10] | Potency [11] | Potency [12] | Potency [13]

COc1ccc(C2(O)c3c(ccc4c3OC(C)(CCC=C(C)C)C=C4)NC(=O)C2OC)cc1 (stereo not given)
inactive: outcome [1] inactive [at 17.4 µM] | outcome [2] inactive [at 17.4 µM] | Potency [3] | Potency [14] | Potency [5] | Potency [6] | Potency [7] | Potency [8] | Potency [9] | Potency [10] | Potency [12] | Potency [13]

C=C1[C@H](OC(C)=O)[C@H]2[C@@H](OC(C)=O)C(C)C[C@]2(OC(C)=O)C(=O)[C@H](C)/C=C/C(C)(C)C(=O)[C@H](OC(=O)C(C)C)[C@H]1OC(C)=O (stereo not given in full)
inactive: outcome [1] inactive [at 17.4 µM] | outcome [2] inactive [at 17.4 µM] | Potency [3] | Potency [14] | outcome [4] | Potency [5] | Potency [7] | Potency [8] | Potency [9] | Potency [10] | Potency [11] | Potency [12] | Potency [13]

CC1CCC2(C(=O)OC3OC(CO)C(O)C(O)C3O)CCC3(C)C(=CCC4C5(C)CCC(O)C(C)(CO)C5CCC43C)C2C1(C)O (stereo not given)
inactive: outcome [1] inactive [at 17.4 µM] | outcome [2] inactive [at 17.4 µM] | Potency [3] | outcome [4] | Potency [5] | Potency [6] | Potency [7] | Potency [8] | Potency [9] | Potency [10] | Potency [11] | Potency [12] | Potency [13]

CC1C(=O)OCC2=CC[N+]3([O-])CCC(OC(=O)C(C)(O)C1(C)O)C23 (stereo not given)
inactive: outcome [1] | outcome [2] | Potency [3] | outcome [4] | Potency [5] | Potency [6] | Potency [7] | Potency [8] | Potency [9] | Potency [10] | Potency [11] | Potency [12] | Potency [13]

Cc1ccc(-c2c(-c3nn(C)c4ncnc(N5CC[C@H](N6CCCCC6)C5)c34)cnn2C)cc1
inactive: outcome [1] | outcome [2] | Potency [3] | outcome [4] | Potency [5] | Potency [6] | Potency [7] | Potency [8] | Potency [9] | Potency [10] | Potency [11] | Potency [12] | Potency [13]

NC[C@@H]1O[C@@H](O[C@@H]2[C@@H](O[C@@H]3O[C@H](CO)[C@@H](O)[C@H]3O)[C@H](O)[C@@H](N)C[C@H]2N)[C@@H](N)[C@H](O)[C@H]1O
inactive: outcome [1] inactive [at 9.27 µM] | outcome [2] inactive [at 9.27 µM] | activity change, negative = cytotoxicity [3] 8.18% [at 11.6 µM] | activity change, negative = cytotoxicity [14] 0.692% [at 11.6 µM] | activity change, negative = cytotoxicity [4] 0.509% [at 11.6 µM] | activity change, negative = cytotoxicity [5] 6.5% [at 11.6 µM] | activity change, negative = cytotoxicity [6] 15.1% [at 11.6 µM] | activity change, negative = cytotoxicity [7] 17.2% [at 11.6 µM] | activity change, negative = cytotoxicity [8] 7.01% [at 11.6 µM] | activity change, negative = cytotoxicity [9] 0.365% [at 11.6 µM] | activity change, negative = cytotoxicity [11] 2.15% [at 11.6 µM] | activity change, negative = cytotoxicity [12] -2.07% [at 11.6 µM] | activity change, negative = cytotoxicity [13] -1.83% [at 11.6 µM]

C=C1[C@@H]2CC[C@@]3(C)[C@H](c4ccoc4)OC(=O)C[C@]13O[C@H]1CC(=O)C(C)(C)[C@H](C(O)C(=O)OC)[C@]12C (stereo not given in full)
inactive: outcome [1] inactive [at 17.4 µM] | outcome [2] inactive [at 17.4 µM] | Potency [3] | Potency [14] | outcome [4] | Potency [5] | Potency [6] | Potency [7] | Potency [8] | Potency [9] | Potency [11] | Potency [12] | Potency [13]

CC(=O)O[C@@H](C[C@@H]1C=C(C)C(=O)O1)[C@H](C)[C@H]1CCC2[C@@]3(C)CC[C@H](O[C@@H]4O[C@H](CO)[C@@H](O)[C@H](O)[C@H]4O[C@@H]4O[C@@H](C)[C@H](O)[C@@H](O)[C@H]4O)C(C)(C)C3CC[C@@]2(C)[C@@]12COC(=O)C2 (stereo not given in full)
inactive: outcome [1] inactive [at 9.27 µM] | outcome [2] inactive [at 9.27 µM] | activity change, negative = cytotoxicity [3] 13.5% [at 11.6 µM] | activity change, negative = cytotoxicity [14] 4.91% [at 11.6 µM] | activity change, negative = cytotoxicity [4] 4.88% [at 11.6 µM] | activity change, negative = cytotoxicity [5] 8.74% [at 11.6 µM] | activity change, negative = cytotoxicity [6] 5.41% [at 11.6 µM] | activity change, negative = cytotoxicity [7] 15.9% [at 11.6 µM] | activity change, negative = cytotoxicity [8] -9.52% [at 11.6 µM] | activity change, negative = cytotoxicity [9] 15.4% [at 11.6 µM] | activity change, negative = cytotoxicity [11] 14.4% [at 11.6 µM] | activity change, negative = cytotoxicity [12] 2.35% [at 11.6 µM] | activity change, negative = cytotoxicity [13] 13.8% [at 11.6 µM]
